Here are results for 26 compounds from PubChem BioAssay AID720540 (National Center for Advancing Translational Sciences (NCATS), 2013).

Out of some 1,300 compounds screened, about 460 (35%) were called active. About 39% were inconclusive and are not listed. The call rests on the fitted dose curve; in most records, active means well fitted inhibition curve with a large enough effect; inconclusive means small, poorly fitted or top-dose-only effect; inactive means flat fitted curve, though single readings scatter. The list shows a part of the results.
Potency means the concentration at half of the fitted maximal effect.

Sequence of Protein phosphatase EYA2 (Homo sapiens) (O00167 whole entry, looked up): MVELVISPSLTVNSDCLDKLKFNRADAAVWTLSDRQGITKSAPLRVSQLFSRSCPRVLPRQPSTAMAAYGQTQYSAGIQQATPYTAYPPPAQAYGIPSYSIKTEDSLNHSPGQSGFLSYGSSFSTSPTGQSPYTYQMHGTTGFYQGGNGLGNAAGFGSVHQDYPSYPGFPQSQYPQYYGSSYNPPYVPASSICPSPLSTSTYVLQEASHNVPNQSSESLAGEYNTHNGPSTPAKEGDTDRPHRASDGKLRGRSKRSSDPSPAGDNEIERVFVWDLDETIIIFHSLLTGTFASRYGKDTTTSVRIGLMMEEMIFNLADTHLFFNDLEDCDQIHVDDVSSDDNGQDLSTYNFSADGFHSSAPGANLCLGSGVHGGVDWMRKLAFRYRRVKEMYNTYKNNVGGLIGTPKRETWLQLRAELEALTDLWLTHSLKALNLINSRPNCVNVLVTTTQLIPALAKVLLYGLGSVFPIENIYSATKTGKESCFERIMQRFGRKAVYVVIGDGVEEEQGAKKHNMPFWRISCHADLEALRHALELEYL

The assay addresses Protein phosphatase EYA2 (Homo sapiens) (UniProt O00167). Nature of the assay: qHTS for Inhibitors of the Phosphatase Activity of Eya2: Confirmatory Assay for Cherry-picked Compounds. Further: nearly all actives have a fitted effect of over 65% in size.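 On activity change, negative = inhibition: 0% = DMSO wells and -100% = EGTA control giving full inhibition.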 The following applies: purified EYA2 phosphatase activity, qHTS confirmation; series mostly up to 46.1 µM; activity change, negative = inhibition: at the top concentration. The procedure, abridged: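 Eya2 (0.2 uM working solution) preincubated 10 min at room temperature with compound in pH 7.5 HEPES buffer with MgCl2, BSA, DTT. OMFP added (50 uM working solution), 10 min more; fluorescence 485/525 nm, normalized to EGTA and DMSO.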
Take `Cc1cccc(C#Cc2ccccc2)n1`: the “activity change, negative = inhibition” value is 10.3% (inactive).

On to `Cc1cc(NC(=O)CS(=O)(=O)c2cn(Cc3cccc(Br)c3)c3ccccc23)no1`, for which the “activity change, negative = inhibition” value is -26.3% (inactive).

Consider `CC(C(=O)c1ccc(Br)cc1)[n+]1cccc2ccccc21` (stereo unspecified), for which the “activity change, negative = inhibition” value was 24.3% (inactive).

As to `CCC(C)Nc1ccc(NC(C)CC)cc1` (stereo unspecified), the Potency is 0.0953 µM (active).

As for `CCC(=O)c1cn(CC(=O)Nc2c(C)cccc2C)c2ccccc12`, the “activity change, negative = inhibition” value was -9.78% (inactive).

As to `CCOc1cccc(CN2CCC(CCC(=O)NC3CC3)CC2)c1O`, the “activity change, negative = inhibition” value was -6.6% (inactive).

On to `COCCNC(=O)CCC(=O)NNc1nc2ccccc2c2nc(-c3ccccc3)nn12`, for which the “activity change, negative = inhibition” value is -27% (inactive).

For `COc1ccc(Oc2nc(-c3ccccn3)ncc2OC)cc1`, the Potency is 19 µM (active).

On to `Cc1cc(Br)c(NC(=O)c2ccccc2[N+](=O)[O-])cc1C`, for which the “activity change, negative = inhibition” value is -9.39% (inactive).

For the compound `COc1cc(CNC(=O)Nc2nc(C(N)c3ccccc3)cs2)cc(OC)c1OC` (stereo unspecified), the Potency was 19 µM (active).

As for `CCOC(=O)c1[nH]c2ccc(C(=O)OC)cc2c1C(=O)OCC`, the Potency was 13.5 µM (active).

In the case of `CC1C=CCC2C(=O)N(c3ccc(OC(=O)c4cccs4)cc3)C(=O)C12` (stereo unspecified), the Potency was 3.38 µM (active).

Regarding `COc1ccc(-n2nc(C)cc2Nc2ccccc2C(=O)O)cc1`, the Potency is 6.01 µM (active).

As to `CCOC(=O)C(C)Sc1nc(-c2ccccn2)ncc1OC` (stereo unspecified), the Potency is 2.13 µM (active).

As for `O=c1c2ccccc2nnn1CSc1nnc(C2COc3ccccc3O2)n1-c1ccccc1` (stereo unspecified), the “activity change, negative = inhibition” value was -29.4% (inactive).

Turning to `O=C(CNC(=O)c1cccs1)OCC(=O)c1ccc(Cl)cc1`, the “activity change, negative = inhibition” value was -2.28% (inactive).

As for `CCN(CC)CCNC(=O)c1ccc(N)cc1`, the “activity change, negative = inhibition” value is -4.89% (inactive).

Take `Cc1ccc(-n2[nH]c(C)c(C=Nc3ccc(S(=O)(=O)Nc4nccs4)cc3)c2=O)cc1C`: the Potency is 8.49 µM (active).

With `Cc1cccc(-n2c(O)c(C=Nc3ccccc3)c3ccccc3c2=O)n1`, the “activity change, negative = inhibition” value is -24.5% (inactive).

`CCOc1ccccc1C(=O)OCC(=O)Nc1nnc(-c2ccccc2)o1`: the Potency is 19 µM (active).

As to `CCc1cnc2ccccc2c1/C=C/c1ccc(N(C)C)cc1`, the Potency was 7.57 µM (active).

Turning to `COc1ccc(NC(=O)CSc2ccc(-c3ccccn3)nn2)cc1OC`, the Potency was 3.79 µM (active).

In the case of `CC(=O)Oc1cccc2c1C(=O)c1c(OC(C)=O)cc(C(=O)O)cc1C2=O`, the Potency was 16.9 µM (active).

Regarding `COc1cc(NC(=O)c2cccs2)c(OC)cc1NC(=O)CCC(=O)Nc1ccc2ncccc2c1`, the Potency is 1.69 µM (active).

Take `COc1ccc(N2CCN(C(c3cccs3)C(C)NC(=O)c3ccc4c(c3)OCO4)CC2)cc1` (stereo unspecified): the “activity change, negative = inhibition” value is 1.89% (inactive).

Regarding `COc1ccc(-c2cc(C3CCNCC3)[nH]n2)cc1`, the “activity change, negative = inhibition” value is -8.52% (inactive).
